The values below come from PubChem BioAssay AID588342 (National Center for Advancing Translational Sciences (NCATS), 2011).

Where “and” joins values, the source holds several entries; their conditions need not be identical. Equal entries are not always repeated. About 25,000 (6.9%) of roughly 360,000 compounds were called active. Entries that show only a call come without a potency. Roughly 9% stayed inconclusive and do not appear here. The call rests on the fitted dose curve; in most records, active means well fitted inhibition curve with a large enough effect; inconclusive means small, poorly fitted or top-dose-only effect; inactive means flat fitted curve, though single readings scatter. The full list was thinned out, with actives kept by preference. A structure can be active in one record and inactive in another.
Potency means the concentration at half of the fitted maximal effect.

Chain of Luciferin 4-monooxygenase (Photinus pyralis) (P08659 whole entry, looked up): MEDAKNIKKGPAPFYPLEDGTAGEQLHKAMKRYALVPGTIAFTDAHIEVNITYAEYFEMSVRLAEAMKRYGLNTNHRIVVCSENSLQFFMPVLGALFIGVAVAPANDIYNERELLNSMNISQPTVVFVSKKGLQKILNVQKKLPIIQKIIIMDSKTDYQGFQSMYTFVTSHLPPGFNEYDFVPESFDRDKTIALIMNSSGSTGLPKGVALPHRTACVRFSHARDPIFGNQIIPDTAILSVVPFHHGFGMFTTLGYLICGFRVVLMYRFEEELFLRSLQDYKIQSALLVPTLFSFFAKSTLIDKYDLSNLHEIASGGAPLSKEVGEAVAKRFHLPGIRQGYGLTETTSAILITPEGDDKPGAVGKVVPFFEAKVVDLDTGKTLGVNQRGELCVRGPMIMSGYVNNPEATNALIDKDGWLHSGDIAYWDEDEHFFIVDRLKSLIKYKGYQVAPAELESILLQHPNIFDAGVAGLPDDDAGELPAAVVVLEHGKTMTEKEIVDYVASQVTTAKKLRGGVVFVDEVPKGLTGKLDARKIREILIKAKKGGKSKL

The assay concerns the target Luciferin 4-monooxygenase (Photinus pyralis) (UniProt P08659). Put plainly: qHTS profiling assay for firefly luciferase inhibitor/activator using purifed enzyme and Km concentrations of substrates (counterscreen for miR-21 project). Further: nearly all actives have a fitted effect of over 55% in size. The conditions noted are these: purified FLuc, luminescence inhibition; series mostly up to 57.5 µM. The method in brief:
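Biochemical qHTS of compounds, final roughly 60 µM downward over six points, against 10 nM purified firefly luciferase using Km concentrations of substrates (10 uM D-luciferin, 10 uM ATP) in Tris acetate pH 7.5 buffer; luminescence output.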
Regarding `CS(=O)(=O)C1=NN2C(=N)/C(=C\c3ccc(OCCOc4ccccc4)cc3)C(=O)N=C2S1`, the Potency entry was “inactive”.

Take `Cc1ccc(S(=O)(=O)Nc2nc(N)n(-c3ccccc3)n2)cc1`: the Potency result was “inactive”.

As to `CCN(CC)c1ccc(C2C(C(N)=O)=C(C)Nc3nc(SCc4ccccc4)nn32)cc1` (stereo not drawn), the Potency entry was “inactive”. On the same count and under the same terms, the same measure for `COc1ccc(S(=O)(=O)N2CCSCC2)cc1`: “inactive”.

In the case of `O=C(N/N=C/c1ccc(Br)o1)c1cncc(Br)c1`, the Potency entry is “inactive”. The same measure, in the same setting: the same measure for `COc1cccc(CNC(=O)CN2C(=O)CCc3cc(S(=O)(=O)N4CCOCC4)ccc32)c1`: “inactive”; for `CCn1nc(C)c(/C=N/NC(=O)Cc2ccc(Cl)cc2)c1C`: 15.1 µM (active). Turning to `Cc1ccc(NC(=O)C(=O)NCc2ccc(/C=N/NC(=O)c3c(C)nc4cc(C)ccn34)o2)cc1`, the Potency was 2.13 µM (active). As to `Brc1ccccc1C1Nc2cccc3cccc(c23)N1`, the Potency result was “inactive”. The same measure, in the same setting: in the case of `Cc1nn(-c2ccccc2)c(C)c1/C=C/C(=O)OC(C)C(N)=O` (stereo not drawn) it was “inactive”; in that of `CN(c1ccccc1)c1ccc(/C=c2\s/c(=C(/C#N)C(=O)C(C)(C)C)n(Cc3ccco3)c2=O)cc1`, 15.1 µM (active); in that of `CC(OC(=O)CN1C(=O)c2ccccc2C1=O)C(=O)c1ccccc1` (stereo not drawn), “inactive”. With `O=C(Nc1nnc(S(=O)(=O)N2CCCCCC2)s1)c1cccc(Br)c1`, the Potency result was “inactive and 26.9 µM (active)”. For the molecule `COc1cccc(NC(=O)N2CCCC2C(=O)NC2CCCCC2)c1` (stereo not drawn), the Potency entry is “inactive”.

In the case of `CCOC(=O)c1c(NC(=O)CCl)sc(C(=O)N(CC)CC)c1C`, the Potency result is “inactive”. On the same count and under the same terms, the same measure for `Brc1ccc(-c2csc(N/N=C/c3ccc4c(c3)OCO4)n2)cc1`: “inactive”. Same read-out and setting: the same measure for `CCOc1ccc(C(C(=O)NCCOC)N(CCOC)C(=O)CCC(=O)Nc2ccccn2)cc1` (stereo not drawn): “inactive”; for `Cc1cc(C)c2nc3nc(C)cc(C)c3c(N)c2c1`: 15.1 µM (active). On the same count and under the same terms, the same measure for `COc1cc(Cl)c(C)cc1NC(=O)CSc1nnc(-c2ccco2)n1CC(C)C`: “inactive”.

In the case of `O=Cc1ccc(OCc2cn3ccccc3n2)cc1`, the Potency is 12 µM (active). For `Cc1occc1C(=O)Nc1nnc(-c2ccncc2)s1`, the activity change, negative = inhibition is -0.684% [at 2.3 µM] (inactive).

Regarding `O=C(Nc1ccc(NC(=O)c2ccc3c(c2)OCO3)cc1)c1cccc(Cl)c1`, the Potency entry was “inactive”. On to `CCOC(=O)N1CCN(C(=O)CNC(=O)Cc2ccc(Cl)cc2)CC1`, for which the Potency entry is “inactive”. `Oc1c(C=Nc2cccc3nsnc23)ccc2ccccc12`: the Potency was 1.69 µM (active). Consider `COc1ccc(C2(C)ON(c3ccccc3C(F)(F)F)C2=O)cc1` (stereo not drawn), for which the Potency result was “inactive”. The same measure, in the same setting: in the case of `COC(=O)c1sc(NC(=O)COC(=O)C2CCC2)c(C(=O)OC)c1C` it was “inactive”.

Take `Cc1cc(/C=C2\SC(=Nc3ccc(N4CCOCC4)cc3)N(C)C2=O)c(C)n1-c1cccnc1`: the Potency result is “inactive”. In the case of `CC(=O)NCC(=O)N(Cc1ccco1)C1(C(=O)NC2CCCC2)CCCCC1`, the Potency entry was “inactive”. Still for that read-out and setting: the same measure for `Cc1ccc(C(=O)Nc2ccc(NC(=O)c3cccs3)cc2)c(C)c1`: “inactive”; for `O=S(=O)(c1ccc2nc(NCc3ccccc3Cl)ccc2c1)N1CCCCC1`: “inactive”.

Turning to `O=C(CCc1cn(Cc2ccc(F)cc2)c2ccccc12)NC1CCCCC1`, the Potency result is “inactive”.

Regarding `COc1ccc(NS(=O)(=O)c2cc(NC(=O)COc3ccccc3F)ccc2OC)cc1`, the Potency entry was “inactive”. Turning to `COC(=O)Cc1csc(Nc2c(C)n(C)n(-c3ccccc3)c2=O)n1`, the Potency entry is “inactive”. Turning to `CC(C)c1ccc(NC(=O)Cn2ncc3ccccc32)cc1`, the Potency is 10.7 µM (active). In the case of `COc1ccc(-c2c(-c3cc(OC)cc(OC)c3)n(C)c3ccc(-c4ccn[nH]4)cc23)cc1`, the Potency result was “inactive”.

As for `COc1ccccc1N1CCN(C(=O)CSc2ncnc3c2cnn3-c2ccc(C)c(C)c2)CC1`, the Potency was 8.49 µM (active). For the molecule `CCOc1ccc(OCc2cccc(C(=O)N(CC)CC)c2)cc1`, the Potency was 1.2 µM (active). On the same count and under the same terms, the same measure for `Cc1onc(-c2ccc(F)cc2F)c1C(=O)Nc1cccc(C(F)(F)F)c1`: “inactive”. Turning to `Cc1cccc(-n2ccnc2SCC(=O)Nc2cc(C(F)(F)F)ccc2Cl)c1`, the Potency result was “inactive”.

Regarding `CCN(CC)c1nn2c(=O)c(C(=O)NCCc3ccccc3)cnc2s1`, the Potency result is “inactive”. The same measure, in the same setting: in the case of `COc1ccc(CNC(=O)COCc2cc(-c3cccs3)on2)cc1OC` it was “inactive”; in that of `COc1cccc(Nc2ncccc2C(=O)O)c1`, 19 µM (active); in that of `COc1ccc(CCNC(=O)c2cc(=O)c3c(C)cc(C)cc3o2)cc1OC`, “inactive”. On the same count and under the same terms, the same measure for `COc1ccc(C2=NN(C(=O)CSc3nnnn3C)C(c3ccco3)C2)cc1` (stereo not drawn): “inactive”. The same measure, in the same setting: in the case of `Cc1ccccc1OCC(=O)Nc1ccc(N2CCN(C(=O)C(C)C)CC2)c(Cl)c1` it was “inactive”; in that of `O=C(c1cc(-c2ccc(F)cc2)on1)N1CCN(c2ccc(F)cc2)CC1`, “inactive”; in that of `COc1ccc(OC)c(S(=O)(=O)Nc2c(C)nn(C)c2C)c1`, “inactive”. Consider `O=C(COC(=O)CCc1nc2ccccc2c(=O)[nH]1)Nc1ccc(N2CCOCC2)cc1`, for which the Potency result is “inactive”. As to `COc1ccc(-c2nc(CN3CCC(C(=O)NCc4ccccc4)CC3)c(C)o2)cc1OC`, the Potency entry is “inactive”.

As to `CCOc1ccccc1CNC(=O)c1ccc(-n2c(C)cc3c2CCC(C)C3)cc1` (stereo not drawn), the Potency entry is “inactive”.

With `O=C(NC1CCCCCC1)C1CCN(C(=O)c2ccc(Cl)cc2)CC1`, the Potency result is “inactive”.

For the molecule `CCN(CC)CCN1C(=O)C(=O)/C(=C(/O)c2cnn(-c3ccccc3)c2C)C1c1cccs1` (stereo not drawn), the Potency is 21.3 µM (active). Same read-out and setting: the same measure for `O=C(Nc1ccon1)c1nc[nH]c1C(=O)NCc1ccccc1`: “inactive”; for `CCS(=O)(=O)c1ncc(N(Cc2ccc(F)cc2)Cc2ccco2)c(C(=O)Nc2cc(C)ccc2C)n1`: “inactive”. The same measure, in the same setting: the same measure for `Cc1ccc(S(=O)(=O)N2CCc3cc(C(=O)Nc4ccc(Cl)cc4C)ccc32)cc1`: “inactive”; for `CCOC(=O)c1ccc(NC(=O)C2CC(=O)N(c3ccc4c(c3)OCCO4)C2)cc1` (stereo not drawn): “inactive”. On the same count and under the same terms, the same measure for `CC(=O)c1ccccc1NC(=O)C1CC(=O)N(c2ccc3c(c2)OCCO3)C1` (stereo not drawn): “inactive”; for `N#Cc1ccc(CSc2nnc3ccccn23)cc1`: “inactive”.

Turning to `COc1ccc(C(=O)Nc2ccccc2C(=O)N/N=C/c2ccc(O)c(OC)c2)cc1`, the Potency is 0.012 µM (active). Same read-out and setting: the same measure for `Cc1cccc(OCC(=O)NCC(=O)N/N=C/c2ccc(N(C)C)cc2)c1`: “inactive”; for `O=C(/C=C\c1cn(-c2ccccc2)nc1-c1cccs1)N1CCOCC1`: 7.57 µM (active). Still for that read-out and setting: in the case of `Cc1onc(-c2ccccc2)c1C(=O)NNC(=S)NC(=O)c1ccc(F)cc1` it was “inactive”; in that of `COc1cccc(NC(=O)Nc2ccc3c(c2)N(C)C(=O)c2ccccc2S3)c1`, “inactive”. The same measure, in the same setting: in the case of `CCCN(CC1CC1)C(=S)NC(=O)c1ccccc1Br` it was “inactive”; in that of `CCOC(=O)CCCN1CC(O)=C(c2nc3ccccc3s2)C1=N`, “inactive”. As for `Cc1cc2ncn(CCCCOc3ccccc3)c2cc1C`, the Potency result is “inactive”. On the same count and under the same terms, in the case of `CCC1(CC)NC(=O)N(CC(=O)OCC(=O)c2cc(C)c(C)cc2C)C1=O` it was “inactive”; in that of `O=C(Nc1ccc(N2CCOCC2)cc1)c1ccc2c(c1)OCO2`, 10.7 µM (active); in that of `CCOc1cc(/C=C2\SC(N3CCCCC3)=NC2=O)ccc1O`, 10.7 µM (active). As to `CCOC(=O)c1c(/N=C/C2C(=O)CC(C)(C)CC2=O)sc(C)c1C`, the Potency result was “inactive”.

On to `COc1cc(OC)c(C(=O)OC(C)C(=O)Nc2cc(C(F)(F)F)ccc2Cl)cc1OC` (stereo not drawn), for which the Potency entry is “inactive”. On the same count and under the same terms, the same measure for `N#Cc1c(N)nc2c3c(sc(=N)c2c1N)NC(=O)CC3c1ccccc1Cl` (stereo not drawn): “inactive”; for `COc1cccc(NC(=O)CSc2nnc(-c3cccnc3)o2)c1`: “inactive”; for `CCCCn1c(N)c(N(CCOC)C(=O)c2oc3ccc(OC)cc3c2C)c(=O)[nH]c1=O`: “inactive”. For `O=C(Nc1c(-c2ccc(F)cc2)nc2ccccn12)c1cccc(F)c1`, the Potency entry was “inactive”.

With `Cc1ccccc1C(=O)NCc1nc(-c2ccc(Cl)cc2)no1`, the Potency entry is “inactive”. Same read-out and setting: in the case of `COc1ccc(NC(=O)c2ccco2)cc1NC(=O)c1ccc(C#N)cc1F` it was “inactive”; in that of `O=C(O)Cc1ccc(NC(=O)c2cccs2)cc1`, 12 µM (active); in that of `O=C(NC(=S)Nc1ccccc1C(=O)O)c1ccc(-c2ccc(Br)cc2)o1`, 26.9 µM (active). On the same count and under the same terms, the same measure for `CCCC(=O)Nc1ccc2c(c1)nc(CCNC(=O)c1ccco1)n2C`: “inactive”; for `CC(C)CNC(=O)CC(c1ccccc1)c1c(O)ccc2ccccc12` (stereo not drawn): “inactive”; for `CCOc1ccc(CNC(=O)c2ccc(CS(=O)c3ccccc3)o2)cc1` (stereo not drawn): “inactive”. `Cc1cccc(-c2nc(SCc3ccc(Br)cc3)n3[nH]c(=O)cc3n2)c1`: the Potency entry is “inactive”.

Take `COc1ccc(C(=O)OCC(=O)NC(=O)CCSc2ccccc2)cc1`: the Potency entry is “inactive”.

Consider `N#CCN(C(=O)COC(=O)C1CC2CCCC(C1)C2=O)c1ccccc1` (stereo not drawn), for which the Potency entry is “inactive”. On the same count and under the same terms, the same measure for `O=S(=O)(NCCS(=O)(=O)N1CCN(c2ccccc2)CC1)c1ccc(Cl)cc1`: “inactive”; for `Cn1cc(CN2CCCCC2c2ccccn2)c(-c2ccc3c(c2)OCCO3)n1` (stereo not drawn): “inactive”. For the molecule `CCC(=O)N1CCc2cc(S(=O)(=O)NC(Cc3ccccc3)C(=O)NCc3ccc(C)cc3)ccc21` (stereo not drawn), the Potency result was “inactive”.

As to `c1csc(-c2nc(-c3ccncc3)no2)c1`, the Potency is 13.5 µM (active). Still for that read-out and setting: in the case of `COc1ccc(-n2c(SCC(N)=O)nc3c(oc4ccccc43)c2=O)cc1` it was “inactive”; in that of `CC(=NCC1CCCO1)c1c(O)[nH]c(=O)[nH]c1=O` (stereo not drawn), “inactive”; in that of `CN(c1ccc2nc3ccccc3c(=O)n2n1)C1CCCCC1`, 0.169 µM (active). The same measure, in the same setting: in the case of `CN1CCN(S(=O)(=O)c2ccc(N3CCN(c4ccccc4O)CC3)c([N+](=O)[O-])c2)CC1` it was “inactive”; in that of `O=C(c1ccccc1)N1N=C(c2ccccc2O)CC1c1ccc(Br)cc1` (stereo not drawn), “inactive”; in that of `COc1ccccc1-c1nnc(NC(=O)c2ccc3ncsc3c2)o1`, 13.5 µM (active). Take `CSc1ncc(C(=O)NCCCc2ccccc2)c(C)n1`: the Potency entry was “inactive”. Same read-out and setting: in the case of `CCCCCn1c(=O)[nH]c2cc(C(=O)Nc3ccc(F)cc3)ccc2c1=O` it was “inactive”. The same measure, in the same setting: in the case of `CCOc1ccc(C(=O)Nc2ccc(S(=O)(=O)Nc3cc(C)on3)cc2)cc1` it was 16.9 µM (active). For the molecule `Cc1cccc(NC(=O)c2ccc3nsnc3c2)c1C`, the Potency result is “inactive”. Still for that read-out and setting: the same measure for `O=C(c1cc2c(s1)CCC2)N1CCN(c2ccccc2)CC1`: “inactive”; for `Cc1cccc(S(=O)(=O)CC(=O)Nc2nc(-c3ccccc3)cs2)c1`: “inactive”.

Take `CCOc1ccccc1-c1cc(C(=O)N2CCOCC2)c2ccccc2n1`: the Potency result was “inactive”. The same measure, in the same setting: in the case of `Cc1ccc(-c2cn3c(n2)sc2cc(C(=O)NCc4cccs4)ccc23)c(C)c1` it was “inactive”.
